# The source made the active and inactive calls.
# How the values were obtained:
# [1] = system: Human papillomavirus type 1a protein E7 (residues 44-93); assay: small molecules binding HPV E7 44-93 – biochemical, small-molecule microarray, residues 44-93, 635 nm fluorescence, primary screen (AID 1108); conditions: fluorescence 635 nm, higher = more signal;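 also: E7 fragment applied at 1 µg/mL in TBST for 1 h at 4 C; score combines spot fluorescence with its signal to noise ratio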
# [2] = hepatitis C replication reporter changes, two-sided – Huh7 cells, luciferase reporter, HCV replication inhibitor project, primary screen (AID 1109); conditions: Huh7 HCV replicon luciferase reporter, 48 h; higher = more signal;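 also: huh7 hepatoma cells harbouring a luciferase neomycin HCV replicon reporter; luciferase luminescence as measure of HCV replicon replication; test concentration not given here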
# [3] = molecular target: Left-right determination factor 2 (Homo sapiens) (UniProt O00292); assay: small molecules binding LEFTY2 protein – biochemical, small-molecule microarray, 635 nm fluorescence scan, primary screen (AID 1110); conditions: higher = more signal
# [4] = molecular target: Calmodulin-1 (Homo sapiens) (UniProt P0DP23); assay: small molecules binding calmodulin-1 with EGTA – biochemical, small-molecule microarray, Cy5-labelled CALM1, profiling panel (AID 1111); conditions: Cy5-CALM1 binding fluorescence, higher = more signal;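 also: labelled calmodulin applied in Tris saline Tween buffer holding calcium plus EGTA and DTT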
# [5] = molecular target: Calmodulin-1 (Homo sapiens) (UniProt P0DP23); assay: small molecules binding Ca-loaded calmodulin-1 – biochemical, small-molecule microarray, Cy5-labelled CALM1, plus calcium, artefact control for SMM control-protein annotation, profiling panel (AID 1112); conditions: Cy5-CALM1 binding fluorescence, higher = more signal;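 also: score merges spot fluorescence with signal to noise from triplicate slides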
# [6] = probe aWnt5a binding to arrayed compounds – biochemical, biotinylated probe, 635/667 nm fluorescence, primary screen (AID 1113); conditions: small-molecule microarray, higher = more signal;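 also: score merges 667 nm fluorescence intensity with signal-to-noise per printed feature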
# [7] = probe aShh binding to arrayed compounds – biochemical, biotinylated probe, 635/667 nm fluorescence, primary screen (AID 1114); conditions: small-molecule microarray, higher = more signal;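 also: probe is biotin-labelled aShh protein from a stem cell growth factor screen; measures binding of labelled protein to compounds printed on the slide; score merges feature fluorescence at 667 nm with signal-to-noise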
# [8] = probe aNog binding to arrayed compounds – biochemical, biotinylated probe, 635/667 nm fluorescence, primary screen (AID 1115); conditions: small-molecule microarray, higher = more signal;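 also: probe is biotinylated aNog protein used at 0.15 µg/mL for 1 h at 4 C; z-score combines 667 nm fluorescence of each spot with its signal to noise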
# [9] = molecular target: Torsin-1A-interacting protein 1 (Homo sapiens) (UniProt Q5JTV8); assay: compound microarray binding of lysate hLAP1 – cell lysate, small-molecule microarray, COS7 lysate, 635/667 nm fluorescence, primary screen (AID 1116); conditions: 635 nm fluorescence, higher = more signal
# [10] = molecular target: Alpha-bungarotoxin (Bungarus multicinctus) (UniProt P60615); assay: compounds binding labelled alpha-BTX control protein – biochemical, small-molecule microarray, Alexa647 label, 635/667 nm fluorescence, artefact control for SMM control protein annotation, profiling panel (AID 1117); conditions: alpha-BTX-A647 binding fluorescence, higher = more signal
# Albumin (Bos taurus) = Albumin (Bos taurus) (UniProt P02769); assay: compounds binding labelled BSA control protein – biochemical, small-molecule microarray, Alexa647 label, 635/667 nm fluorescence, artefact control for SMM control protein annotation, profiling panel (AID 1118); conditions: BSA-A647 binding, fluorescence 635 nm, higher = more signal;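 also: score merges 667 nm emission intensity and signal-to-noise per printed compound spot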
# [11] = probe aXIP binding to arrayed compounds – biochemical, NeuroSMM set, 635/667 nm fluorescence, primary screen (AID 1119); conditions: small-molecule microarray, higher = more signal, called active from +8 up or from −8 down;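 also: probe is the protein aXip251-270 applied at 1 µg/mL to compound-printed slides; binding of probe to printed compounds measured as 667 nm fluorescence plus signal to noise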
# [12] = probe aNOTCH3 binding on compound microarray – biochemical, small-molecule microarray, 635/667 nm fluorescence, primary screen (AID 1120); conditions: higher = more signal;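 also: probe is a biotin-tagged antibody raised against NOTCH3 rather than NOTCH3 protein; score merges spot fluorescence near 667 nm with spot signal to noise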
# [13] = probe aNOTCH2 binding on compound microarray – biochemical, small-molecule microarray, 635/667 nm fluorescence, primary screen (AID 1121); conditions: higher = more signal;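 also: score merges feature fluorescence read at 667 nm with its signal to noise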
# [14] = molecular target: Carbonic anhydrase 2 (Homo sapiens) (UniProt P00918); assay: compounds binding carbonic anhydrase 2 – biochemical, small-molecule microarray, Alexa647-labelled CAII, profiling panel (AID 1122); conditions: CAII-A647 binding fluorescence, higher = more signal
# [15] = COS7 lysate on small-molecule microarray, probe aHis, 635 nm (AID 1123); conditions: COS7 cell lysate, fluorescence, higher = more signal;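 also: z-score combines 667nm fluorescence intensity with signal-to-noise per printed compound spot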
# [16] = probe aLAP1 signal on lysate-treated microarray – cell lysate, small-molecule microarray, COS7 lysate, primary screen (AID 1124); conditions: probe aLAP1, fluorescence, higher = more signal;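 also: lysate comes from COS7 cells expressing LAP1 and is applied at 0.3 µg/mL; score merges spot fluorescence near 667 nm with signal-to-noise over triplicate slides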
# Sam68 (KHDRBS1) = assay: compounds binding KHDRBS1 protein – biochemical, small-molecule microarray, 635 nm fluorescence, primary screen (AID 1125); conditions: higher = more signal;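 also: score merges 667 nm channel intensity with signal to noise over triplicate slides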
# [17] = system: Chordin-like protein 2 (CHRDL2); assay: compounds binding chordin-like 2 – biochemical, small-molecule microarray, 635 nm fluorescence, primary screen (AID 1126); conditions: fluorescence 635 nm, higher = more signal;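 also: printed compound slides probed with Chrdl2 protein at 4 µg/mL for 1 h at 4 C; score merges 667 nm emission intensity with signal to noise over three replicate slides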
# [18] = molecular target: Concanavalin-A (Canavalia ensiformis) (UniProt P02866); assay: compounds binding concanavalin A lectin – biochemical, small-molecule microarray, Alexa647 label, 635 nm, artefact control for SMM control protein annotation, primary screen (AID 1127); conditions: ConA-A647 binding fluorescence, higher = more signal;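 also: z combines 667 nm emission intensity with signal-to-noise across three replicate slides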
# Sequence of Concanavalin-A (Canavalia ensiformis) (P02866 whole entry, looked up): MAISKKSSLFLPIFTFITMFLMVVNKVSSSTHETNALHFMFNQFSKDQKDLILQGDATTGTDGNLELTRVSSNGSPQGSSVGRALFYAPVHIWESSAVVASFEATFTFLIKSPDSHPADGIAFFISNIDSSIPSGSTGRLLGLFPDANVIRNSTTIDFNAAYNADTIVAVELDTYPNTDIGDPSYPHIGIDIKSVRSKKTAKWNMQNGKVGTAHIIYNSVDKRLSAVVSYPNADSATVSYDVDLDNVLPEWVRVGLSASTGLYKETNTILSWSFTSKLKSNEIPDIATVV
# Sequence of Alpha-bungarotoxin (Bungarus multicinctus) (P60615 whole entry, looked up): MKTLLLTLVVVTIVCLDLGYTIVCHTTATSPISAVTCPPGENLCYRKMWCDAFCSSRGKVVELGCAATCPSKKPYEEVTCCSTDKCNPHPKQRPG
# Sequence of Left-right determination factor 2 (Homo sapiens) (O00292 whole entry, looked up): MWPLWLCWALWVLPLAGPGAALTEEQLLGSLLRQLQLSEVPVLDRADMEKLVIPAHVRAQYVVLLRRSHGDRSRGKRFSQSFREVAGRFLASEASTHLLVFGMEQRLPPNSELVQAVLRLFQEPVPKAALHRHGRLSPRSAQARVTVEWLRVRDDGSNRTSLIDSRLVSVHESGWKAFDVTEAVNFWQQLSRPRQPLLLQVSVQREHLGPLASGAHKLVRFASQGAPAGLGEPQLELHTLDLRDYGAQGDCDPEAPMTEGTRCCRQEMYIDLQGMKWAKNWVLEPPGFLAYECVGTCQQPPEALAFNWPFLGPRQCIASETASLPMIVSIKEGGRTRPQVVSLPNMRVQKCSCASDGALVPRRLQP
# Sequence of Albumin (Bos taurus) (P02769 whole entry, looked up): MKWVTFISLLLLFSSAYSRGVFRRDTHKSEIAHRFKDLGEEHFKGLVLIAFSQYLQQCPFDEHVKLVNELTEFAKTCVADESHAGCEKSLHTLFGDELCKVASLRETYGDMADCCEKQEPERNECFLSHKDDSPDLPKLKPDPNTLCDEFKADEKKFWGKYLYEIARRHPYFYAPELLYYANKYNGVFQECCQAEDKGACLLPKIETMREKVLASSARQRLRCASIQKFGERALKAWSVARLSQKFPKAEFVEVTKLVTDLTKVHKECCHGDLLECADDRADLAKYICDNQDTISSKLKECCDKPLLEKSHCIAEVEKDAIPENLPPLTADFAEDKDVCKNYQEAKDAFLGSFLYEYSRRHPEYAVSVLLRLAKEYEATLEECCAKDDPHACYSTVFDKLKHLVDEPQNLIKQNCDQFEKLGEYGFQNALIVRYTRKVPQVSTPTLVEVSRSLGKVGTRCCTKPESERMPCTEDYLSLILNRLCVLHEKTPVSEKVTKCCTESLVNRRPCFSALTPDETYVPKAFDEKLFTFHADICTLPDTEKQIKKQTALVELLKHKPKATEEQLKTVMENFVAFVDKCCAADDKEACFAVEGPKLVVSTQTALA
# Sequence of Torsin-1A-interacting protein 1 (Homo sapiens) (Q5JTV8 whole entry, looked up): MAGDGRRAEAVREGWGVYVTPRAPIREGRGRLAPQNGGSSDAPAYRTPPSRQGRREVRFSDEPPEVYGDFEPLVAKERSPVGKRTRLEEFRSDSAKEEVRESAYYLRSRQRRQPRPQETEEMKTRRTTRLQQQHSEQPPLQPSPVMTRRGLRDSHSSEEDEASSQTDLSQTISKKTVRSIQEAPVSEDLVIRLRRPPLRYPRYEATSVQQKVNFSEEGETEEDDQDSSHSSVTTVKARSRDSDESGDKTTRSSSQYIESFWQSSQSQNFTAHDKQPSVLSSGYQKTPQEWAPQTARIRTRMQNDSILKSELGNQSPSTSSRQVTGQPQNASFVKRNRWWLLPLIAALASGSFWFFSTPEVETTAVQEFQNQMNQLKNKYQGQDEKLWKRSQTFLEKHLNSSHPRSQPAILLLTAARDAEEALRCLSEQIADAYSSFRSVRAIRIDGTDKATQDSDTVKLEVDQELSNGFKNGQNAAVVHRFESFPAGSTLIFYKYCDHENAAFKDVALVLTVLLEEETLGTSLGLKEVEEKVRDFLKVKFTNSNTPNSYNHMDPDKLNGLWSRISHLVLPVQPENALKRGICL
SMILES,composite z-score [1],z-score [2],composite z-score [3],composite z-score [4],composite z-score [5],composite z-score [6],composite z-score [7],composite z-score [8],composite z-score [9],composite z-score [10],composite z-score (Albumin (Bos taurus)),composite Z-score [11],composite z-score [12],composite z-score [13],composite z-score [14],composite z-score [15],composite z-score [16],composite z-score (Sam68 (KHDRBS1)),composite z-score [17],composite z-score [18]
COC(=O)[C@@]1(Cc2ccc(F)cc2)[C@H]2c3cc(C(=O)N(C)C)n(CCc4ccc(OC)c(Br)c4)c3C[C@H]2CN1C(=O)c1ccccc1,0.971,-3.74,-0.392,0.314,0.535,1.19,0.289,2.8,0.589,0.653,0.939,0.562 (inactive),0.613,0.363,0.487,1.44,0.0915,-0.111,-0.66,0.793
COC(=O)c1c(CC[C@@H](CO)NC(=O)N2CCC[C@H]2Cn2cc(C3(O)CCCCC3)nn2)oc(C(C)=O)c1C(=O)OC,1.33,-0.172,0.562,0.624,-0.712,-0.275,-0.0709,0.189,0.416,0.966,0.844,0.506 (inactive),-0.0328,-0.0795,0.707,1.44,0.473,1.28,1.09,1.04
C=CCC(OC(C)=O)[C@@H]1[C@@H](N(Cc2ccc(-c3cccc(C(F)(F)F)c3)o2)C(=O)c2ccc(-c3ccccc3)cc2)c2cc(OCCCO)ccc2N1C(=O)Cc1ccc2ccccc2c1 (stereo not given in full),-0.267,-1.09,-0.458,-0.248,0.277,-0.0981,0.0204,-0.144,-0.115,-0.153,-0.124,-0.274 (inactive),-0.149,-0.11,-0.177,0.453,-0.039,-0.421,-0.353,-0.0333
CC(CO)N1C(=O)[C@@H]2[C@H]3C(=O)OCC=C[C@H]3OC23C=CCN(Cn2nnc4ccccc42)C(=O)[C@@H]13 (stereo not given in full),-0.931,0.0368,-1.4,-0.196,0.0507,-0.13,-0.117,0.0517,-0.607,-0.975,-0.779,0.6 (inactive),-0.256,-0.13,0.419,0.523,-0.199,-0.766,-0.851,-0.967
C=CCNC(=O)[C@H]1[C@@H]2C(=O)O[C@@H](c3ccccc3)[C@@H](c3ccccc3)N2[C@@H](c2ccccc2OCCO)[C@]12C(=O)N(C(=O)OCCOC)c1ccc(C#CC3(O)CCCCCC3)cc12,1.25,-2.88,0.371,1.09,0.647,-0.0239,0.176,-0.168,1.22,0.996,0.604,0.359 (inactive),0.0225,0.0018,0.309,1.79,1.05,1.29,0.174,0.815
O=C(NCCN1CCOCC1)[C@@H]1c2ccccc2C(=O)N(Cc2ccccc2Cl)[C@H]1c1ccc(CO)cc1,-0.388,-0.786,-0.341,-0.635,-0.725,0.0491,-0.471,0.414,-0.815,0.27,-0.281,0.239 (inactive),-0.224,-0.0986,0.667,0.0465,1.67,-0.721,-0.761,-1.19
[N-]=[N+]=Nc1ccccc1[C@@H]1OC(c2ccc(OCCCO)cc2)=N[C@]1(Cc1ccccc1)C(=O)O,1.4,0.848,-0.529,1.57,0.886,0.0391,0.0659,0.135,1.35,1.7,0.893,0.008 (inactive),0.136,-0.0068,0.62,1.23,-0.25,1.3,0.155,0.665
CCCNC(=O)[C@@]1(Sc2ccc(C)cc2)CC(=O)N(C2Cc3ccccc3C2)[C@@H]1c1ccc(CO)cc1I,1.08,-1.65,0.698,0.183,0.497,0.0932,-0.221,1.17,0.604,0.161,-0.533,-0.0764 (inactive),0.606,-0.0186,0.427,0.807,0.702,0.95,0.378,-0.162
O=C1C2C=CC(C(O)c3ccco3)N(Nc3ccccc3F)C2C(=O)N1c1ccccc1 (stereo not given),0.761,-0.137,-0.46,0.175,-0.0085,0.115,0.184,0.742,0.942,0.25,0.963,1.49 (inactive),0.101,-0.104,-0.0101,1.85,0.433,0.309,-0.238,0.403
COC(=O)[C@@]1(Cc2ccccc2)[C@H]2c3cc(C(=O)N(C)C)n(Cc4ccc(C)o4)c3C[C@H]2CN1C(=O)c1ccccc1,0.946,-2.49,0.0319,1.69,1.26,0.69,1.95,0.728,1.29,0.76,0.874,0.173 (inactive),1.25,0.618,0.753,1.93,0.673,1.12,-1.06,0.354
CCOC(=O)C[C@H]1[C@H](OC(=O)c2ccc(C(=O)c3ccccc3)cc2)[C@@H](NC(=O)C2CCCCC2)c2cc(OCCCO)ccc2N1C(=O)c1ccc2ccccc2n1,1.3,0.0574,0.752,0.711,-0.102,0.0552,-0.243,-0.244,0.805,0.673,0.534,-0.482 (inactive),-0.0647,-0.102,0.0738,1.05,-0.0375,1.31,0.24,0.955

# From PubChem BioAssay
